Data reported in PubChem BioAssay (Tox21).
Inconclusive results are not listed. The source made the active and inactive calls. Unless noted, the call rests on the fitted dose curve; in most records, active means well fitted curve in the direction sought with a large enough effect in the repeat runs; inconclusive means weak or mixed curves; inactive means no such curve, though single readings can be large; an effect the other way counts as inactive or inconclusive.

Key:
[1] = qHTS assay to identify small molecule antagonists of the androgen receptor (AR) signaling pathway using the MDA cell line in the presence of 0.5 nM R1881 - cell viability counter screen (AID 1259242); further: nearly all actives have a fitted effect of over 45% in size; further: potency means the concentration at half of the fitted maximal effect
Outline: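 qHTS format. MDA-kb2 (MMTV-luc, AR/GR responsive) + cpd + 0.5 nM R1881 final, 16 hr 37C/0% CO2 → CellTiter-Fluor 30 min → fluorescence intensity.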

[2] = target: Estrogen receptor (Homo sapiens) (UniProt P03372); assay: qHTS assay to identify small molecule antagonists of the estrogen receptor alpha (ER-alpha) signaling pathway using the BG1 cell line in the presence of 0.1 nM 17-beta-estradiol (AID 1259244); further: nearly all actives have a fitted effect of over 50% in size; further: potency means the concentration at half of the fitted maximal effect
Outline: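 Reporter is a stably transfected luciferase under four estrogen responsive elements in VM7Luc4E2 cells expressing native full-length ER-alpha; inhibition of 0.1 nM (final) 17beta-estradiol-driven signal over 22 h is read by luminescence.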

[3] = qHTS assay to identify small molecule HDAC inhibitors (AID 1259364);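 further: wild-type HCT-116 cells with endogenous class I/II HDAC activity; top concentration of the series differs between compounds; nearly all actives have a fitted effect of over 45% in size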
Outline: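 Quantitative high-throughput format: overnight-seeded HCT-116 cells got compounds for 2 hr at 37C; HDAC-Glo I/II reagent added, 30 min RT, luminescence measured.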

[4] = qHTS assay to identify small molecule HDAC inhibitors - cell viability counter screen (AID 1259365); further: series mostly up to about 92 µM; nearly all actives have a fitted effect of over 50% in size
Outline: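 Counter screen in wild-type HCT-116 cells: compounds dissolved in DMSO are pin-transferred onto overnight-plated cells and left 2hr at 37C. ATP-based CellTiter-Glo luminescence then measures viable cells.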

[5] = qHTS assay to identify small molecule agonists of the sonic hedgehog signaling (Shh) pathway - cell viability counter screen (AID 1259366); further: nearly all actives have a fitted effect of over 50% in size; further: potency means the concentration at half of the fitted maximal effect
Outline: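 Cells are plated at 2,000 per well and left 4hr at 37C, 5% CO2 before compound addition. After 23hr of treatment, CellTiter-Fluor reagent is added for 1hr at 37C and fluorescence is measured.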

[6] = qHTS assay to identify small molecule agonists of the sonic hedgehog signaling (Shh) pathway (AID 1259368; calls by dose curve;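 further: NIH/3T3-derived 3T3Gli1-Luc cells carrying a stable Gli1-driven firefly luciferase reporter; series mostly up to about 92 µM; nearly all actives have a fitted effect of over 15% in size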)
Outline: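 Quantitative high-throughput format using a Gli1-driven firefly luciferase reporter line derived from NIH/3T3 cells. After a 24 hr compound treatment at 37 C and 5% CO2, luminescence reported Gli1 response element activity.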

[7] = qHTS assay to identify small molecule antagonists of the sonic hedgehog signaling (Shh) pathway (AID 1259369; calls by dose curve; further: nearly all actives have a fitted effect of over 45% in size; further: potency means the concentration at half of the fitted maximal effect)
Outline: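 Stable Gli1-Luc reporter NIH/3T3 clone; quantitative HTS in stimulated mode with conditioned medium. Luminescence measured after 24hr compound treatment at 37 C.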

[8] = target: Estrogen receptor beta (Homo sapiens) (UniProt Q92731); assay: qHTS assay to identify small molecule agonists of the estrogen receptor beta (ER-beta) signaling pathway (AID 1259377; active means well fitted activation curve with a large enough effect in the signal ratio in the repeat runs, not every such curve was filed as active; the % refers to the signal ratio; further: potency means the concentration at half of the fitted maximal effect)
Outline: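 Agonist mode cell assay in GripTite HEK293T cells expressing an ER-beta fusion that drives beta-lactamase from an Upstream Activator Sequence; 16 hr compound exposure at 37C, then 2 h LiveBLAzer B/G FRET substrate at room temperature, fluorescence read-out.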

[9] = target: Estrogen receptor beta (Homo sapiens) (UniProt Q92731); assay: qHTS assay to identify small molecule antagonists of the estrogen receptor beta (ER-beta) signaling pathway (AID 1259378; active means well fitted inhibition curve with a large enough effect in the signal ratio in the repeat runs, not every such curve was filed as active; the % refers to the signal ratio)
Outline: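 Antagonist mode: compounds added to beta-lactamase reporter HEK293T ER-beta-UAS cells stimulated with E2 (1nM final), 16 hr at 37C. LiveBLAzer B/G FRET substrate, 2 hours room temperature, fluorescence read-out.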

[10] = qHTS assay to identify small molecule agonists of the androgen receptor (AR) signaling pathway in the presence of an antagonist - cell viability counter screen (AID 1259379); further: nearly all actives have a fitted effect of over 25% in size; further: potency means the concentration at half of the fitted maximal effect
Outline: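 Nilutamide-containing (3.0uM final) MDA-kb2 cultures, 3,000 cells/well, were treated with compounds across 15 concentrations. After 16 hr at 37C with no CO2, cell viability was determined by CellTiter-Fluor fluorescence in the luciferase assay wells.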

[11] = qHTS assay to identify small molecule antagonists of the estrogen receptor beta (ER-beta) signaling pathway - cell viability counter screen (AID 1259382); further: nearly all actives have a fitted effect of over 55% in size; further: potency means the concentration at half of the fitted maximal effect
Outline: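 Viability is scored by CellTiter-Glo luminescence (30 min, room temperature) in ER-beta-UAS-bla HEK293T wells already read for reporter fluorescence. Compound exposure lasts 16 hr at 37C alongside 1nM 17-beta-estradiol in charcoal-stripped serum medium.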

[12] = target: Estrogen receptor (Homo sapiens) (UniProt P03372); assay: qHTS assay to identify small molecule agonists of the estrogen receptor alpha (ER-alpha) signaling pathway in the presence of an antagonist (AID 1259383; calls by dose curve; further: nearly all actives have a fitted effect of over 15% in size; further: potency means the concentration at half of the fitted maximal effect; on activation: top concentration of the series differs between compounds)
Outline: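 Readout was ERE-driven luciferase luminescence in VM7Luc4E2 cells, which express full-length ER-alpha endogenously. Compounds were tested at 15 concentrations for 22hr alongside 10.0nM ICI-182,780 (final concentration).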

[13] = qHTS assay to identify small molecule agonists or antagonists of the thyroid stimulating hormone receptor (TSHR) signaling pathway - wild type cell line counter screen (AID 1259384; calls by dose curve)
Outline: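 Counter screen in untransfected Hek293: compounds (15-point titration, triplicate) plus phosphodiesterase inhibitor Ro20-1724 added after 18 h plating; 30 min RT. Intracellular cAMP via competitive d2/cryptate immunoassay, 1 h incubation.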

[14] = target: Thyrotropin receptor (Homo sapiens) (UniProt P16473); assay: qHTS assay to identify small molecule antagonists of the thyroid stimulating hormone receptor (TSHR) signaling pathway (AID 1259385; calls by dose curve; further: nearly all actives have a fitted effect of over 20% in size; further: potency means the concentration at half of the fitted maximal effect)
Outline: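 Antagonist mode: compound-treated TSHR-expressing HEK293 cells were stimulated with 1.5 ng/mL TSH (final) in presence of Ro20-1724 for 30 min at RT. HTRF cAMP detection after 1 h; each compound tested at 15 concentrations, triplicate.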

[15] = qHTS assay to identify small molecule agonists of the estrogen receptor beta (ER-beta) signaling pathway - cell viability counter screen (AID 1259380); further: nearly all actives have a fitted effect of over 30% in size; further: potency means the concentration at half of the fitted maximal effect
Outline: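 Steps: plate ER-beta-UAS-bla HEK293T cells, rest 6 hr; add compounds in DMSO; incubate 16 hr at 37C, 5% CO2; add FRET substrate 2 hr; add CellTiter-Glo, wait 30 min at room temperature; read luminescence.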

[16] = qHTS assay to identify small molecule antagonists of the sonic hedgehog signaling (Shh) pathway - cell viability counter screen (AID 1259367); further: nearly all actives have a fitted effect of over 55% in size; further: potency means the concentration at half of the fitted maximal effect
Outline: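 CellTiter-Fluor signal in conditioned medium-stimulated 3T3 Gli1-Luc cells, 23 hr compound exposure, 37C.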

[17] = qHTS assay to identify small molecule phospholipidosis (PLD) inducers (AID 1259344; active means well fitted curve in the direction sought with a large enough effect; an effect the other way counts as inactive or inconclusive; further: potency means the concentration at half of the fitted maximal effect)
Outline: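 Accumulated phospholipid, stained red by LipidTOX during 24 h compound treatment of HepG2 cells at 37 C, is quantified from images as pit number and intensity, normalised per cell using Hoechst-stained nuclei.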

Measured: Potency

Sequence of Estrogen receptor (Homo sapiens) (P03372 whole entry, looked up): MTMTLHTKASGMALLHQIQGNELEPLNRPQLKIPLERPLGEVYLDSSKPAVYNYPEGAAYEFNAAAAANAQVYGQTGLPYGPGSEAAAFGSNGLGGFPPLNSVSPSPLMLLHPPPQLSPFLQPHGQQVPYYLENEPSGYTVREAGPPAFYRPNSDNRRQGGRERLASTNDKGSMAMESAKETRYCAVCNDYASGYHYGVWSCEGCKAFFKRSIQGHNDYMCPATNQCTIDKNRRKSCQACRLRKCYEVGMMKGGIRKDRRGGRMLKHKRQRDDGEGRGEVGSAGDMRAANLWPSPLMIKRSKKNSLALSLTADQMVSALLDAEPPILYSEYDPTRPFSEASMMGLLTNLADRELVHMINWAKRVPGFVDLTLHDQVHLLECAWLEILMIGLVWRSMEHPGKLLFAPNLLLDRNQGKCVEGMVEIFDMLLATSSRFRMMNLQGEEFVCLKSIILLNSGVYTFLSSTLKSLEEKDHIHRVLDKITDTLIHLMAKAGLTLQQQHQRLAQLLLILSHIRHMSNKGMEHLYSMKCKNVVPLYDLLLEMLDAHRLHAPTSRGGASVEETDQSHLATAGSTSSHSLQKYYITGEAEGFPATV
Sequence of Thyrotropin receptor (Homo sapiens) (P16473 whole entry, looked up): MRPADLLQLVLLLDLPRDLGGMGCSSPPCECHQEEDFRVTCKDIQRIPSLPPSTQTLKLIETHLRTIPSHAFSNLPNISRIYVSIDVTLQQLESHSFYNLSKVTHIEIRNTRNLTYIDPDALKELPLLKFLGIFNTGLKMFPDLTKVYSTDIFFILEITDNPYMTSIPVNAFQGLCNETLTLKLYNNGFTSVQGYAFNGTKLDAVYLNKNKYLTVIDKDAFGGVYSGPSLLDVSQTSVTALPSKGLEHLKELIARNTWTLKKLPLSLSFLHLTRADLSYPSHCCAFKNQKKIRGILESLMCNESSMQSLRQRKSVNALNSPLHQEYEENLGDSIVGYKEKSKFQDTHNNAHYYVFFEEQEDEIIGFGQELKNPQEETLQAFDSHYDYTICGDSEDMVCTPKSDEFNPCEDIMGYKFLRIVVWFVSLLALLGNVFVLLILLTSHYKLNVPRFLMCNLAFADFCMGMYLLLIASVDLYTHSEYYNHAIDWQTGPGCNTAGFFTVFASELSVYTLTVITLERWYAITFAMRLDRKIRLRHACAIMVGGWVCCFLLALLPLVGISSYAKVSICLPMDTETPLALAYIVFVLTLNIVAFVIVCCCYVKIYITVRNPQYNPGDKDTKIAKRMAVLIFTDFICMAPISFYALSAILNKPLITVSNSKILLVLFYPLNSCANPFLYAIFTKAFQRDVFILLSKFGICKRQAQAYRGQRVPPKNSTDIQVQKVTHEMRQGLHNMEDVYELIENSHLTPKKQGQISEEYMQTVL
Sequence of Estrogen receptor beta (Homo sapiens) (Q92731 whole entry, looked up, the tested form may be a part): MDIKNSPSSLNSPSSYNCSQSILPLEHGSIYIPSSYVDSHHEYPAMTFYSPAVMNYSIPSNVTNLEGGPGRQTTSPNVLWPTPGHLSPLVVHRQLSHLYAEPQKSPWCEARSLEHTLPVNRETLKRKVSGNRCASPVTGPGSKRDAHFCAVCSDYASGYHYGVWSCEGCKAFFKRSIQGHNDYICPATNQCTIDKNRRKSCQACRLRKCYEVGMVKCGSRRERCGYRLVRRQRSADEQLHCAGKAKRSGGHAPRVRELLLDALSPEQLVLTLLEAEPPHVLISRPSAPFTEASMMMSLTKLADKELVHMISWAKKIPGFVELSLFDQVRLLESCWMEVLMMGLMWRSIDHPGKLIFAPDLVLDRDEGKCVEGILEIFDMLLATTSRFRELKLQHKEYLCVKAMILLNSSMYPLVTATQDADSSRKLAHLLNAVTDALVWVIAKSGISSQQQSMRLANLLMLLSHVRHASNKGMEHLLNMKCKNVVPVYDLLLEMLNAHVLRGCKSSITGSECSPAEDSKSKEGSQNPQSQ

Cc1cc(C(C)(C)C)c(O)c(C)c1Cn1c(=O)n(Cc2c(C)cc(C(C)(C)C)c(O)c2C)c(=O)n(Cc2c(C)cc(C(C)(C)C)c(O)c2C)c1=O
not listed: [15] | [16] | [17]
inactive: all other assays above

C[Si](Cl)(c1ccccc1)c1ccccc1
not listed: [8] | [9] | [10] | [16] | [17]
inactive: all other assays above

OCCN1CCN(CCCN2c3ccccc3Sc3ccc(C(F)(F)F)cc32)CC1
active: [5] 23.7 µM | [15] 26.6 µM | [11] 21.1 µM
not listed: [1] | [9] | [10] | [17]
inactive: all other assays above

COc1ccc(NC(=O)CC(C)=O)cc1
not listed: [2] | [3] | [12] | [17]
inactive: all other assays above

CCCCCCCCCCCCOC(=O)c1ccc(O)cc1
not listed: [2] | [9] | [13] | [14] | [17]
inactive: all other assays above

OC[C@@H](O)[C@@H](O)CO
not listed: [3] | [17]
inactive: all other assays above

O=C1CCc2ccc(OCCCCN3CCN(c4cccc(Cl)c4Cl)CC3)cc2N1
active: [1] 29.8 µM | [7] 11.9 µM | [15] 10.6 µM | [11] 33.5 µM
inactive: [17] | [3] | [4] | [16] | [6] | [13] | [14]

CN(C)Cc1cc(C(C)(C)C)c(O)c(C(C)(C)C)c1
inactive: [1] | [3] | [4] | [5] | [16] | [6] | [13]

COc1ccc2cc1Oc1ccc(cc1)C[C@H]1c3c(cc4c(c3Oc3cc5c(cc3OC)CCN(C)[C@@H]5C2)OCO4)CCN1C
inactive: [4] | [6] | [11] | [12] | [13]
active: [1] 21.1 µM | [5] 11.9 µM | [16] 15 µM | [7] 3.76 µM | [10] 26.6 µM | [15] 26.6 µM | [14] 23.7 µM

C#C[C@]1(OC(C)=O)CC[C@H]2[C@@H]3CCC4=C[C@@H](OC(C)=O)CC[C@@H]4[C@H]3CC[C@@]21C
active: [17] 10 µM | [8] 0.335 µM | [12] 0.0531 µM | [14] 11.9 µM
not listed: [2] | [7] | [9] | [15] | [16]
inactive: all other assays above

O=C1c2ccccc2C(=O)N1SC1CCCCC1
active: [2] 61.1 µM | [5] 30.6 µM | [7] 15.3 µM | [15] 54.5 µM
not listed: [3] | [8] | [11] | [17]
inactive: all other assays above
